This note sets out measurements from the supplement of paper PMC9254222.

The full ranking holds about 1,100 compounds; the median of “Renilla luciferase signal (cell health) relative to plate median” is about 0.97, and the highest 2% start at about 1.6. Only a selection was taken, and the highest values are over-represented in it overall.

The assay concerns HEK293T (UBE3A T485A transfected, BAR Wnt reporter). Briefly: Renilla luciferase signal (cell health) relative to plate median (fold (linear ratio)); higher = higher Renilla signal. Conditions: 24 h. The procedure, abridged: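 HEK293T cells carrying a transfected BAR firefly luciferase Wnt reporter, TK-Renilla and an expression plasmid were exposed to chemicals at 0.01–100 uM for 24 h, with dosing four hours after transfection. Readout used Dual-Glo luciferase. The firefly/Renilla ratio defined Wnt activity and raw Renilla defined cell health, each median-centred per plate. Figures are means of four biological replicates.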

In the case of `COC(=O)c1ccccc1O` [Methyl salicylate], the Renilla luciferase signal turned out to be 1.22 (concentration: 0.1 uM), 1.13 (concentration: 1 uM), 1.23 (concentration: 10 uM) and 0.53 (concentration: 100 uM).

Consider `CN(C)C(=O)Nc1ccc(Cl)c(Cl)c1` [Diuron], for which the Renilla luciferase signal by setting is: (concentration: 0.01 uM) 0.747; (concentration: 0.1 uM) 1.11; (concentration: 1 uM) 1.06; (concentration: 10 uM) 0.951; (concentration: 100 uM) 0.328.

Consider `CCOCCO` [2-Ethoxyethanol], for which the Renilla luciferase signal by setting is: (concentration: 0.1 uM) 1.23; (concentration: 1 uM) 1.26; (concentration: 10 uM) 1.38; (concentration: 100 uM) 1.66.

With `NC(CCCP(=O)(O)O)C(=O)O` (racemic), the Renilla luciferase signal reads like this: (concentration: 0.01 uM) 0.767; (concentration: 0.1 uM) 0.901; (concentration: 1 uM) 1.22; (concentration: 10 uM) 1.06; (concentration: 100 uM) 2.45.

`CC(C)(C)CC(C)(C)c1ccc(O)c(-n2nc3ccccc3n2)c1` [Octrizole]: the Renilla luciferase signal by setting is: (concentration: 0.1 uM) 1.08; (concentration: 1 uM) 1.17; (concentration: 10 uM) 1.27; (concentration: 100 uM) 1.31.

Consider `Cl.Nc1ccn([C@@H]2O[C@H](CO)[C@@H](O)[C@@H]2O)c(=O)n1` [Cytarabine hydrochloride], for which the Renilla luciferase signal amounted to 0.829 (concentration: 0.1 uM), 0.907 (concentration: 1 uM), 0.626 (concentration: 10 uM) and 0.809 (concentration: 100 uM).

Take `CCCCCCCCCC(=O)O` [Decanoic acid]: the Renilla luciferase signal worked out at 0.743 (concentration: 0.1 uM), 0.768 (concentration: 1 uM), 0.634 (concentration: 10 uM) and 0.979 (concentration: 100 uM).

Regarding `c1ccc2ccccc2c1` [Naphthalene], the Renilla luciferase signal turned out to be 1.18 (concentration: 0.1 uM), 1.14 (concentration: 1 uM), 1.33 (concentration: 10 uM) and 1.64 (concentration: 100 uM).

For `CCCCCCCC/C=C\CCCCCCCC(=O)OC[C@@H](O)[C@H]1OC[C@H](O)[C@H]1O` [Sorbitan, mono-(9Z)-9-octadecenoate], the Renilla luciferase signal by setting is: (concentration: 0.1 uM) 1; (concentration: 1 uM) 0.88; (concentration: 10 uM) 0.863; (concentration: 100 uM) 0.85.

For `NC(=O)c1nc(-c2cccc(-c3cc(F)ccc3OCC(F)(F)C(F)(F)F)c2)n[n-]1.O.[K+]`, the Renilla luciferase signal (concentration: 0.1 uM) is 0.946, the Renilla luciferase signal (concentration: 1 uM) was 0.78, the Renilla luciferase signal (concentration: 10 uM) is 0.498 and the Renilla luciferase signal (concentration: 100 uM) turned out to be 0.0369.

Turning to `O=C(O)c1cccc(C(=O)O)c1` [1,3-Benzenedicarboxylic acid], the Renilla luciferase signal runs as follows: (concentration: 0.1 uM) 1.04; (concentration: 1 uM) 1.04; (concentration: 10 uM) 1.06; (concentration: 100 uM) 1.35.

On to `CCCCCCCCCCCCN1CCCC1=O` [1-Dodecyl-2-pyrrolidinone], for which the Renilla luciferase signal is, setting by setting: (concentration: 0.1 uM) 0.846; (concentration: 1 uM) 0.856; (concentration: 10 uM) 0.929; (concentration: 100 uM) 0.883.

As to `O=C(O)c1cccc(N(Cc2cccnc2)c2ccc(OC(F)F)c(OC(F)F)c2)c1`, the Renilla luciferase signal by setting is: (concentration: 0.1 uM) 1.15; (concentration: 1 uM) 1.14; (concentration: 10 uM) 1.24; (concentration: 100 uM) 0.322.

Consider `Cc1cc(SC2=C(O)C[C@@](CCc3ccc(N)cc3)(C(C)C)OC2=O)c(C(C)(C)C)cc1CO`, for which the Renilla luciferase signal came out at 0.926 (concentration: 0.1 uM), 1.01 (concentration: 1 uM), 0.952 (concentration: 10 uM) and 0.324 (concentration: 100 uM).

On to `O=C(O)Cc1cc(I)c(Oc2ccc(O)c(I)c2)c(I)c1` [Tiratricol], for which the Renilla luciferase signal amounted to 0.92 (concentration: 0.1 uM), 1.07 (concentration: 1 uM), 0.852 (concentration: 10 uM) and 0.382 (concentration: 100 uM).

Take `C[C@]12C[C@H](O)[C@H]3[C@@H](CCC4=CC(=O)CC[C@@]43C)[C@@H]1CC[C@@H]2C(=O)CO` [Corticosterone]: the Renilla luciferase signal amounted to 0.641 (concentration: 0.1 uM), 0.712 (concentration: 1 uM), 0.847 (concentration: 10 uM) and 0.636 (concentration: 100 uM).
